Measured values taken from the supplement of paper PMC10646978.
± gives the standard deviation.

Tests used:
Conditions in all cases: modulator concentration 10 µM
[1] = tested on: RAW-Dual (murine macrophage reporter line); test: NF-kB reporter (SEAP) activity fold change vs agonist alone; higher = enhanced NF-kB activity
In short: (§1)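 In 384-well plates holding 50 000 RAW-Dual murine macrophage reporter cells per well, compound at 10 μM final was pre-incubated for 1 hour at 37 °C, after which a PRR agonist was added overnight. Supernatant SEAP read with QUANTI-Blue at 620 nm absorbance reported NF-κB, and Lucia luciferase read with QUANTI-Luc luminescence reported IRF. Fold change values come from dividing each reporter signal by the mean of agonist-only control wells on the same plate, averaged over replicate plates with propagated errors.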

[2] = tested on: RAW-Dual (murine macrophage reporter line); test: IRF reporter (Lucia luciferase) activity fold change vs agonist alone; higher = enhanced IRF activity
In short: as §1

[3] = tested on: RAW-Dual (murine macrophage reporter line); test: viability score (confluency relative to resting cells, overnight) (fraction); higher = more viable, active = viable (0.7 or more)
In short: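 RAW-Dual macrophages in 384-well plates were treated overnight with compound at 10 μM final. IncuCyte imaging recorded confluency, and IncuCyte software built two confluency masks across every imaged well. The viability score expresses confluency relative to resting cells and was judged against a cutoff, which a compound met only if both masks exceeded 70% of resting cells.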

[4] = agonist: CpG ODN 1826 0.5 ug/mL

Structure (SMILES): O=S(=O)(NCc1ccccn1)c1cccc(Cl)c1
- NF-kB reporter [1, 4]: 0.918 ± 0.039
- NF-kB reporter ([1]; agonist: LPS 0.1 ug/mL): 0.986 ± 0.12
- NF-kB reporter ([1]; agonist: MPLA […]): 1.06 ± 0.057
- IRF reporter ([2]; agonist: 3'3'-cGAMP 10 ug/mL): 1.02 ± 0.061
- IRF reporter ([2]; agonist: LPS 0.1 ug/mL): 1.32 ± 0.17
- IRF reporter ([2]; agonist: MPLA […]): 1.49 ± 0.46
- viability score [3]: 0.986 (active)

Structure (SMILES): CCN(CC)Cc1cc(Nc2ccnc3cc(Cl)ccc23)ccc1O.Cl.Cl
- NF-kB reporter [1, 4]: 0.199 ± 0.011
- NF-kB reporter ([1]; agonist: LPS 0.1 ug/mL): 0.753 ± 0.073
- NF-kB reporter ([1]; agonist: MPLA […]): 0.774 ± 0.046
- IRF reporter ([2]; agonist: 3'3'-cGAMP 10 ug/mL): 1.19 ± 0.075
- IRF reporter ([2]; agonist: LPS 0.1 ug/mL): 1.03 ± 0.11
- IRF reporter ([2]; agonist: MPLA […]): 1.47 ± 0.16
- viability score [3]: 0.873 (active)

Structure (SMILES): Cl.OC(CCN1CCCCC1)(c1ccccc1)C1CCCCC1 (stereo unspecified)
- NF-kB reporter [1, 4]: 0.338 ± 0.034
- NF-kB reporter ([1]; agonist: LPS 0.1 ug/mL): 1.01 ± 0.081
- NF-kB reporter ([1]; agonist: MPLA […]): 1.11 ± 0.075
- IRF reporter ([2]; agonist: 3'3'-cGAMP 10 ug/mL): 1.03 ± 0.058
- IRF reporter ([2]; agonist: LPS 0.1 ug/mL): 1.11 ± 0.19
- IRF reporter ([2]; agonist: MPLA […]): 1.08 ± 0.34
- viability score [3]: 1.01 (active)

Structure (SMILES): CC(C)(C)C1CCc2c(sc(NC(=O)c3ccc(F)cc3)c2C(N)=O)C1 (stereo unspecified)
- NF-kB reporter [1, 4]: 0.981 ± 0.16
- NF-kB reporter ([1]; agonist: LPS 0.1 ug/mL): 0.999 ± 0.12
- NF-kB reporter ([1]; agonist: MPLA […]): 1 ± 0.13
- IRF reporter ([2]; agonist: 3'3'-cGAMP 10 ug/mL): 0.914 ± 0.041
- IRF reporter ([2]; agonist: LPS 0.1 ug/mL): 1.24 ± 0.3
- IRF reporter ([2]; agonist: MPLA […]): 1.24 ± 0.21
- viability score [3]: 0.56 (inactive)

Structure (SMILES): CC1=CC(C)C2(COC(c3cccnc3)OC2)C(C)C1 (stereo unspecified)
- NF-kB reporter [1, 4]: 0.876 ± 0.067
- NF-kB reporter ([1]; agonist: LPS 0.1 ug/mL): 0.788 ± 0.12
- NF-kB reporter ([1]; agonist: MPLA […]): 0.695 ± 0.065
- IRF reporter ([2]; agonist: 3'3'-cGAMP 10 ug/mL): 0.967 ± 0.033
- IRF reporter ([2]; agonist: LPS 0.1 ug/mL): 1.15 ± 0.18
- IRF reporter ([2]; agonist: MPLA […]): 1.1 ± 0.19
- viability score [3]: 0.388 (inactive)

Structure (SMILES): Cc1nc(NC(=O)N2CCC[C@H]2C(N)=O)sc1-c1ccnc(C(C)(C)C(F)(F)F)c1
- NF-kB reporter [1, 4]: 0.626 ± 0.034
- NF-kB reporter ([1]; agonist: LPS 0.1 ug/mL): 0.894 ± 0.072
- NF-kB reporter ([1]; agonist: MPLA […]): 1.6 ± 0.66
- IRF reporter ([2]; agonist: 3'3'-cGAMP 10 ug/mL): 0.916 ± 0.066
- IRF reporter ([2]; agonist: LPS 0.1 ug/mL): 1.18 ± 0.24
- IRF reporter ([2]; agonist: MPLA […]): 1.32 ± 0.33
- viability score [3]: 1.02 (active)

Structure (SMILES): CC(=O)NNC(=O)c1ccncc1
- NF-kB reporter [1, 4]: 1.13 ± 0.089
- NF-kB reporter ([1]; agonist: LPS 0.1 ug/mL): 1.13 ± 0.074
- NF-kB reporter ([1]; agonist: MPLA […]): 1.03 ± 0.043
- IRF reporter ([2]; agonist: 3'3'-cGAMP 10 ug/mL): 1 ± 0.15
- IRF reporter ([2]; agonist: LPS 0.1 ug/mL): 1.07 ± 0.14
- IRF reporter ([2]; agonist: MPLA […]): 1.07 ± 0.26
- viability score [3]: 0.996 (active)

Structure (SMILES): O=C(Cc1ccc(NC(=O)c2ccc(OC(F)(F)F)cc2)cc1)NCC(F)(F)F
- NF-kB reporter [1, 4]: 1.22 ± 0.094
- NF-kB reporter ([1]; agonist: LPS 0.1 ug/mL): 1.04 ± 0.12
- NF-kB reporter ([1]; agonist: MPLA […]): 0.994 ± 0.031
- IRF reporter ([2]; agonist: 3'3'-cGAMP 10 ug/mL): 0.984 ± 0.055
- IRF reporter ([2]; agonist: LPS 0.1 ug/mL): 1.03 ± 0.077
- IRF reporter ([2]; agonist: MPLA […]): 1.04 ± 0.18
- viability score [3]: 0.999 (active)

Structure (SMILES): CCC(=O)Nc1ccc(S(=O)(=O)N2CCSC(c3ccccc3C)CC2)c(C)c1 (stereo unspecified)
- NF-kB reporter [1, 4]: 0.688 ± 0.045
- NF-kB reporter ([1]; agonist: LPS 0.1 ug/mL): 0.88 ± 0.11
- NF-kB reporter ([1]; agonist: MPLA […]): 0.937 ± 0.087
- IRF reporter ([2]; agonist: 3'3'-cGAMP 10 ug/mL): 0.412 ± 0.018
- IRF reporter ([2]; agonist: LPS 0.1 ug/mL): 0.996 ± 0.085
- IRF reporter ([2]; agonist: MPLA […]): 0.988 ± 0.17
- viability score [3]: 0.994 (active)

Structure (SMILES): O=c1[nH]nc(Br)c(=O)[nH]1
- NF-kB reporter [1, 4]: 1.04 ± 0.082
- NF-kB reporter ([1]; agonist: LPS 0.1 ug/mL): 1.1 ± 0.09
- NF-kB reporter ([1]; agonist: MPLA […]): 0.969 ± 0.04
- IRF reporter ([2]; agonist: 3'3'-cGAMP 10 ug/mL): 0.993 ± 0.11
- IRF reporter ([2]; agonist: LPS 0.1 ug/mL): 1.03 ± 0.057
- IRF reporter ([2]; agonist: MPLA […]): 1.02 ± 0.086
- viability score [3]: 0.992 (active)

Structure (SMILES): COc1ccc(C)c2sc(NC(=O)c3ccco3)nc12
- NF-kB reporter [1, 4]: 1.18 ± 0.089
- NF-kB reporter ([1]; agonist: LPS 0.1 ug/mL): 0.847 ± 0.068
- NF-kB reporter ([1]; agonist: MPLA […]): 1.11 ± 0.031
- IRF reporter ([2]; agonist: 3'3'-cGAMP 10 ug/mL): 0.863 ± 0.078
- IRF reporter ([2]; agonist: LPS 0.1 ug/mL): 0.845 ± 0.061
- IRF reporter ([2]; agonist: MPLA […]): 0.882 ± 0.073
- viability score [3]: 0.971 (active)

Structure (SMILES): Cc1cc(N2CCCC2)nc(Nc2ccc(NC(=O)CC(C)C)cc2)n1
- NF-kB reporter [1, 4]: 0.131 ± 0.01
- NF-kB reporter ([1]; agonist: LPS 0.1 ug/mL): 1.18 ± 0.087
- NF-kB reporter ([1]; agonist: MPLA […]): 1.31 ± 0.13
- IRF reporter ([2]; agonist: 3'3'-cGAMP 10 ug/mL): 0.947 ± 0.04
- IRF reporter ([2]; agonist: LPS 0.1 ug/mL): 1.3 ± 0.14
- IRF reporter ([2]; agonist: MPLA […]): 1.49 ± 0.2
- viability score [3]: 0.939 (active)

Structure (SMILES): COC(=O)C1=C(C)NC(C)=C(C(=O)OC)C1c1c(F)cccc1Cl
- NF-kB reporter [1, 4]: 0.828 ± 0.067
- NF-kB reporter ([1]; agonist: LPS 0.1 ug/mL): 1.27 ± 0.072
- NF-kB reporter ([1]; agonist: MPLA […]): 1.42 ± 0.092
- IRF reporter ([2]; agonist: 3'3'-cGAMP 10 ug/mL): 1.1 ± 0.04
- IRF reporter ([2]; agonist: LPS 0.1 ug/mL): 1.17 ± 0.11
- IRF reporter ([2]; agonist: MPLA […]): 1.2 ± 0.23
- viability score [3]: 0.979 (active)
